# Measured values: the supplement of paper PMC6555819
# Test system: LXRb:RXRa (NR concentration 270 nM, RXRa partner concentration 90 nM)
# Assay: PBM binding z-score (relative to random genomic background probes); higher = stronger binding; sequences stand for … in GC…GCGATTGACAGCGTAGAATGAAGG
# Method in brief: (§1)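 Binding buffer was PBS pH 7.4 with 2% milk, 0.02% Triton X-100, 1 mM DTT, 0.2 mg/mL BSA and 0.4 mg/ml salmon testes DNA. In it, ligand-free nuclear receptor dimers were incubated 1 h on custom Agilent 4×180K protein-binding microarrays carrying double-stranded probes. Antibodies against each partner (one per run) detected binding, and z-scores were calculated against random background probes after regression normalization of scanned fluorescence.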
row,Sequence,PBM binding z-score
1,TCATCTAGGTAATACAGGTGAAAGTCGGCATCTA,0.796
2,CGTCCAAGGTCAGAAGGTCAGTGAAAGCGACGTG,3.22
3,CATACAGGGTCAGCTAAGCCAGAGTAGGGACGGC,2.17
4,TATACAGGGTCAGAGGCCAGAGTACGAATGTCGA,2.95
5,GGATCGAGGGCATTCGAGTTGATAGCATGGCGAT,-0.0829
6,ACTAGTTGGTCAGCTGTGGTCACACACAATTCGG,-0.0787
7,TCGAGTAGGTTAGGGGCACTCAGAATGGCGTCGA,0.556
8,CCTAGAAGGCCAATCTGGGTCACTCAAGGCTTGA,2.04
9,ACTTACGAGTCAACGAGGTTATAGCACGCGTATA,1.26
10,TAGCCTAGGTCATGGGCTAGTATACCACGCGAAC,1.86
11,TCTGCTAGGTCAACGATGGTCATCTAATCTGCTA,2.03
12,TCTATTAGCTGATTAGGGCAACCGAAACAGCGGA,-0.12
13,CTCGAAAGGTGGGTTGAGGTGAGTATACGGATAA,1.1
14,CGTCCAAGGTCATAGGAAGTCAGTGAAGACAGAT,3.9
15,ATCTATAGGTAACAAGTTCAGTGAAAGAGAGGAC,0.927
16,TCGTGTAGATCAAGCAGGTTAAGAAAGCCTGAGT,0.143
17,CCTGGGAGGACAACAGGAGGTCAGAGCTGCCAGA,1.57
18,AGAATGAGGGTATACGTAGATCAGGGAAGAAAGT,-0.0551
19,AATACAGGGTCACTAGGCTAGAGTAGGTACGAAT,3.9
20,TCGAGTAGGTTACTAATGGGGCATTCAGCTTTCT,1.24

row,Sequence,PBM binding z-score
1,GTACCAACGTGAATAGGTCGTTGATGAGTAGGCG,-0.2
2,CCTACTGGGCCATCAGGTTATTGATATCAACGTT,0.293
3,ATCTCTAGGTAAGACTCAGTTCATTGAAGAACGC,0.779
4,CCTTACGGGTGAAGGTTATAGCACGGGTGGTACG,0.0957
5,ACCTCTAGGTAAAAGTTCAGTGAATCCCGAGGAT,0.401
6,CGTCAAAGTTCAACTAAGGTGACGTAAAGCACGC,4.04
7,CATACTGGGCCATCAGGTCATTGATATCAACGTT,1.75
8,CCGACTGGGGCATAAGGTTACAATAAGCCAGCCC,0.936
9,CGAACTAGGTCAGAACAGGACAGTGCAGGATGAT,0.147
10,CAAACTTGGTCAAAGGTCAAAGTCGAGCCAACCA,5.67
11,TCATATAGGCAAATGCTAGGTGAAAGTCCGATCT,0.0683
12,ATCTCTATGTAAAGATAGTTCAGTGAATGCAAAT,0.261
13,GTACCAAGGAGAATAGGTCGTTGATGAGTAGGCG,-0.316
14,TATACAGGGCCAAAGGCCAGAGTACGAATGTCGA,-0.197
15,GCTGCTAGGTCAGGTTGCTCAGCTAACGGGTACG,0.238
16,AGTCAAAGTTCAGGGCGAGGTAACGTAAAGCACG,2.27
17,ACCTACGGGTCAACGAGGTTATAGCACGCGTATA,3.98
18,TCTGCTAAGTCAGTTGGTCAGCTAACGAGCTGCC,-0.89
19,TATCCTAGGTCATGGGCCAGTATACCACGCGAAC,3.5

# Test system: LXRb homodimer (NR concentration 270 nM)
# Assay: as above
# Method in brief: as §1
row,Sequence,PBM binding z-score
1,TCATCTAGGTAATACAGGTGAAAGTCGGCATCTA,0.445
2,CGTCCAAGGTCAGAAGGTCAGTGAAAGCGACGTG,-0.0292
3,CATACAGGGTCAGCTAAGCCAGAGTAGGGACGGC,0.175
4,TATACAGGGTCAGAGGCCAGAGTACGAATGTCGA,1.8
5,GGATCGAGGGCATTCGAGTTGATAGCATGGCGAT,-0.428
6,ACTAGTTGGTCAGCTGTGGTCACACACAATTCGG,-0.362
7,TCGAGTAGGTTAGGGGCACTCAGAATGGCGTCGA,-0.72
8,CCTAGAAGGCCAATCTGGGTCACTCAAGGCTTGA,-0.793
9,ACTTACGAGTCAACGAGGTTATAGCACGCGTATA,0.307
10,TAGCCTAGGTCATGGGCTAGTATACCACGCGAAC,-0.806
11,TCTGCTAGGTCAACGATGGTCATCTAATCTGCTA,0.0541
12,TCTATTAGCTGATTAGGGCAACCGAAACAGCGGA,-0.075
13,CTCGAAAGGTGGGTTGAGGTGAGTATACGGATAA,0.353
14,CGTCCAAGGTCATAGGAAGTCAGTGAAGACAGAT,0.55
15,ATCTATAGGTAACAAGTTCAGTGAAAGAGAGGAC,0.629
16,TCGTGTAGATCAAGCAGGTTAAGAAAGCCTGAGT,-0.921
17,CCTGGGAGGACAACAGGAGGTCAGAGCTGCCAGA,-0.371
18,AGAATGAGGGTATACGTAGATCAGGGAAGAAAGT,-0.229
19,AATACAGGGTCACTAGGCTAGAGTAGGTACGAAT,0.775
20,TCGAGTAGGTTACTAATGGGGCATTCAGCTTTCT,-0.917

row,Sequence,PBM binding z-score
1,GTACCAACGTGAATAGGTCGTTGATGAGTAGGCG,-0.829
2,CCTACTGGGCCATCAGGTTATTGATATCAACGTT,-0.502
3,ATCTCTAGGTAAGACTCAGTTCATTGAAGAACGC,1.11
4,CCTTACGGGTGAAGGTTATAGCACGGGTGGTACG,-0.349
5,ACCTCTAGGTAAAAGTTCAGTGAATCCCGAGGAT,-0.0602
6,CGTCAAAGTTCAACTAAGGTGACGTAAAGCACGC,2.05
7,CATACTGGGCCATCAGGTCATTGATATCAACGTT,0.36
8,CCGACTGGGGCATAAGGTTACAATAAGCCAGCCC,-0.85
9,CGAACTAGGTCAGAACAGGACAGTGCAGGATGAT,-0.225
10,CAAACTTGGTCAAAGGTCAAAGTCGAGCCAACCA,2.36
11,TCATATAGGCAAATGCTAGGTGAAAGTCCGATCT,-0.278
12,ATCTCTATGTAAAGATAGTTCAGTGAATGCAAAT,0.232
13,GTACCAAGGAGAATAGGTCGTTGATGAGTAGGCG,-0.56
14,TATACAGGGCCAAAGGCCAGAGTACGAATGTCGA,0.431
15,GCTGCTAGGTCAGGTTGCTCAGCTAACGGGTACG,-0.468
16,AGTCAAAGTTCAGGGCGAGGTAACGTAAAGCACG,0.321
17,ACCTACGGGTCAACGAGGTTATAGCACGCGTATA,0.188
18,TCTGCTAAGTCAGTTGGTCAGCTAACGAGCTGCC,-0.474
19,TATCCTAGGTCATGGGCCAGTATACCACGCGAAC,1.69
